Data taken from PubChem BioAssay (Tox21).
Records with an inconclusive call do not appear. The source made the active and inactive calls. Unless noted, calls come from the whole dose curve; as a rule, active = well fitted curve in the direction sought with a large enough effect in the repeat runs; inconclusive = weak or mixed curves; inactive = no such curve, though single readings can be large; an effect the other way counts as inactive or inconclusive.

Experiments:
[1] = qHTS assay for small molecule agonists of the p53 signaling pathway (AID 651631; calls by dose curve; note: nearly all actives have a fitted effect of over 15% in size)
In short: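 Agonist mode screen using a stably integrated beta-lactamase gene under p53 response elements in HCT-116 cells. Compound exposure lasts 16 h at 37 °C; fluorescence intensity is measured following 2 h FRET substrate loading.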

[2] = qHTS assay for small molecules that induce genotoxicity in human embryonic kidney cells expressing luciferase-tagged ATAD5 (AID 651632); note: nearly all actives have a fitted effect of over 15% in size
In short: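 A rise in luciferase signal from ATAD5-tagged HEK293T cells marks genetic stress. Cells were exposed to compounds for 16 hr at 37C, 5% CO2, then luciferase was quantified after a 30 min room-temperature incubation with Amplite.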

[3] = qHTS assay for small molecule agonists of the p53 signaling pathway - cell viability (AID 651633; calls by dose curve;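 note: p53RE-bla HCT reporter cells with a stable beta-lactamase p53 reporter; series mostly up to about 83 µM; nearly all actives have a fitted effect of over 30% in size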)
In short: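 p53RE-bla cells were treated with compound for 16 hours at 37 C. Cytotoxicity was then measured as CellTiter-Glo luminescence after 30 min at room temperature.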

[4] = qHTS assay for small molecules that induce genotoxicity in human embryonic kidney cells expressing luciferase-tagged ATAD5 - cell viability (AID 651634; calls by dose curve; note: nearly all actives have a fitted effect of over 25% in size)
In short: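 Cytotoxicity counter-readout: after 15.5 hr compound treatment at 37C, live-cell protease activity in ATAD5-luciferase HEK293T cells measured by CellTiter-Fluor fluorescence, 30 min development at 37C.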

[5] = qHTS assay for small molecule disruptors of the mitochondrial membrane potential - cell viability (AID 720634; calls by dose curve;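 note: human HepG2 liver cancer cells; series mostly up to about 83 µM; nearly all actives have a fitted effect of over 20% in size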)
In short: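 Cytotoxicity was quantified from ATP content by CellTiter-Glo luminescence in the same wells as the MMP dye read-out. HepG2 (2,000 cells/well) were plated overnight and exposed to compounds for 1 hr at 37 C.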

[6] = qHTS assay to test for compound auto fluorescence at 535 nm (green) in HepG2 cells (AID 720675)
[7] = qHTS assay to test for compound auto fluorescence at 460 nm (blue) in HEK293 cells (AID 720678)
In short: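 HEK293 cells (2,000 per well, medium with 10% dialyzed FBS) attached for 4-5 hr at 37C, then received compound and stood overnight at 37C, 5% CO2. Blue fluorescence was read at Ex/Em 405/460 nm and expressed relative to triamterene.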

[8] = qHTS assay to test for compound auto fluorescence at 590 nm (red) in HEK293 cells (AID 720679)
In short: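 HEK293 cells (2,000/well, medium with 10% dialyzed FBS) attached for 4-5 hr at 37C, received 23 nL compound and were incubated overnight at 37C, 5% CO2. Red fluorescence was then read at 540/590nm Ex/Em, referenced to Rose Bengal sodium.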

[9] = qHTS assay to test for compound auto fluorescence at 535 nm (green) in HEK293 cells (AID 720680)
[10] = qHTS assay to test for compound auto fluorescence at 460 nm (blue) in HEK293 cell free culture (AID 720681)
In short: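 Compounds were added to cell-free DMEM with 10% FBS and fluorescence read directly. The blue channel used 405 nm excitation and 460 nm emission, with triamterene as the reference fluorophore.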

[11] = qHTS assay to test for compound auto fluorescence at 535 nm (green) in HEK293 cell free culture (AID 720682)
In short: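 No cells present: wells hold DMEM supplemented with 10% FBS, into which compound or vehicle is pinned. Green emission is then recorded (485 nm excitation, 535 nm emission) and scaled to fluorescein.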

[12] = qHTS assay to test for compound auto fluorescence at 590 nm (red) in HEK293 cell free culture (AID 720683)
In short: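 Cell-free wells of DMEM with 10% FBS received compound, and intrinsic fluorescence was read at excitation/emission 540/590 nm. Values expressed as equivalence to Rose Bengal sodium.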

[13] = qHTS assay to test for compound auto fluorescence at 590 nm (red) in HepG2 cell free culture (AID 720684)
In short: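 Auto fluorescence equivalency versus Rose Bengal sodium, red channel Ex/Em 540/590 nm; compounds in cell-free MEM/10% FBS; DMSO vehicle control.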

[14] = qHTS assay to test for compound auto fluorescence at 460 nm (blue) in HepG2 cell free culture (AID 720685)
In short: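 Cell-free plates of MEM plus 10% FBS received 23 nL compound or DMSO vehicle; blue-channel (405/460 nm) intensity scored against triamterene as reference fluorophore.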

[15] = qHTS assay to test for compound auto fluorescence at 535 nm (green) in HepG2 cell free culture (AID 720686)
[16] = qHTS assay to test for compound auto fluorescence at 460 nm (blue) in HepG2 cells (AID 720687)
In short: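 HepG2 cells in MEM with 10% FBS, attached overnight at 37 C, were exposed to compound or DMSO for 1 hr at 37 C, 5% CO2. Blue fluorescence was read at 405/460 nm, with triamterene as reference fluorophore.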

[17] = qHTS assay to test for compound auto fluorescence at 590 nm (red) in HepG2 cells (AID 720674)
In short: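 Fluorescence at 590 nm emission following 540 nm excitation was recorded from HepG2 wells one hour after compound transfer, with DMSO-only wells as vehicle and Rose Bengal sodium equivalency as the scale.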

[18] = biological target: Glucocorticoid receptor (Homo sapiens) (UniProt P04150); experiment: qHTS assay to identify small molecule agonists of the glucocorticoid receptor (GR) signaling pathway (AID 720691; active = well fitted activation curve with a large enough effect in the signal ratio in the repeat runs, not every such curve was filed as active; the % refers to the signal ratio)
Chain of Glucocorticoid receptor (Homo sapiens) (P04150 whole entry, looked up): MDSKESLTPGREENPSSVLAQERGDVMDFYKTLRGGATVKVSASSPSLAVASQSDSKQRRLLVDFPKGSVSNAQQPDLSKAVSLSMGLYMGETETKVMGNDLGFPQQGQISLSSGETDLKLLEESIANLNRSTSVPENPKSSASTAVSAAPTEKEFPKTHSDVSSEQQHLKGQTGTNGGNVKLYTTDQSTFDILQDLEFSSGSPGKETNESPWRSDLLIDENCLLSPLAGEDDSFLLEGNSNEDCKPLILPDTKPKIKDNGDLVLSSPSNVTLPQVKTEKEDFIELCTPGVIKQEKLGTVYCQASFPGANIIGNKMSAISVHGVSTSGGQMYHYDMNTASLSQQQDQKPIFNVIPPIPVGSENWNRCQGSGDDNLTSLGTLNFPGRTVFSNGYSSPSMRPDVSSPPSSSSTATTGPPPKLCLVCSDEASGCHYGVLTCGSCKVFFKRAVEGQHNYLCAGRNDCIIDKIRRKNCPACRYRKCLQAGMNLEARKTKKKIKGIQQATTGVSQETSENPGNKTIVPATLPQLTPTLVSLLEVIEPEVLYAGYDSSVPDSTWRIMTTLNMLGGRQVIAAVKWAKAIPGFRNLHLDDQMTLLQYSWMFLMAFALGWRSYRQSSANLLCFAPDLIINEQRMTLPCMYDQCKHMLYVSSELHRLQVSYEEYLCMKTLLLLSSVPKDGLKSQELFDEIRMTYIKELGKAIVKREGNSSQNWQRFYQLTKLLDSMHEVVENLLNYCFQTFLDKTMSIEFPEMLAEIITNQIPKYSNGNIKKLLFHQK
In short: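 Agonist-mode qHTS in HeLa cells stably expressing a glucocorticoid-response-element beta-lactamase reporter. Fluorescence intensity read with FRET substrate (2 h, room temperature) after 18 h compound treatment at 37 C.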

[19] = biological target: Glucocorticoid receptor (Homo sapiens) (UniProt P04150); experiment: qHTS assay to identify small molecule antagonists of the glucocorticoid receptor (GR) signaling pathway (AID 720692; active = well fitted inhibition curve with a large enough effect in the signal ratio in the repeat runs, not every such curve was filed as active; the % refers to the signal ratio)
In short: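 Inhibition of dexamethasone-driven (5 nM final) beta-lactamase expression was measured in GRE-reporter HeLa cells over 18 h at 37C. Fluorescence was read after 2 h with the B/G FRET substrate at room temperature.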

[20] = qHTS assay for small molecule disruptors of the mitochondrial membrane potential (AID 720635)
In short: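 HepG2 cells exposed to compound 1 hr at 37C, then Mito-MPS dye 30 min. Ratio read of aggregate (540/590 nm) versus monomer (490/535 nm) fluorescence.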
% is set by controls: 0 for no effect and ±100 for the full control effect.

NS(=O)(=O)c1cc2c(cc1C(F)(F)F)NC(Cc1ccccc1)NS2(=O)=O (stereo not drawn)
inactive: Potency [1] | Potency [2] | Potency [3] | Potency [4] | Potency [5] | fluorescence, % of fluorescein control [6] -0.0381% [at 18.6 µM] | fluorescence, % of triamterene [7] 0.0799% [at 18.6 µM] | fluorescence, % of fluorescent control [8] 0.307% [at 18.6 µM] | fluorescence, % of fluorescein [9] 0.103% [at 18.6 µM] | fluorescence, % of fluorescent control [10] 0.419% [at 18.6 µM] | activity change [11] 0.196% [at 18.6 µM] | fluorescence, % of fluorescent control [12] 0.0682% [at 18.6 µM] | fluorescence, % of Rose Bengal [13] -0.15% [at 18.6 µM] | fluorescence, % of fluorescent control [14] -0.0286% [at 18.6 µM] | fluorescence, % of fluorescein control [15] -0.0871% [at 18.6 µM] | fluorescence, % of fluorescent control [16] 0.0124% [at 18.6 µM]

CCO[Si](CCCN=C=O)(OCC)OCC
inactive: Potency [1] | Potency [2] | Potency [3] | Potency [4] | outcome [17] | outcome [6] | Potency [7] | outcome [8] | outcome [9] | Potency [10] | outcome [11] | outcome [12] | outcome [13] | Potency [14] | outcome [15] | Potency [16]

CC(CCO)CCCC(C)(C)O (stereo not drawn)
inactive: Potency [2] | Potency [3] | Potency [4] | Potency [5] | outcome [17] | outcome [6] | Potency [7] | outcome [8] | outcome [9] | Potency [10] | outcome [11] | outcome [12] | outcome [13] | Potency [14] | outcome [15] | Potency [16] | Potency [18] | Potency [19]

CC(C)(O)Cc1ccccc1
inactive: Potency [2] | Potency [3] | Potency [4] | Potency [5] | Potency [20] | outcome [17] | outcome [6] | Potency [7] | outcome [8] | outcome [9] | Potency [10] | outcome [11] | outcome [12] | outcome [13] | Potency [14] | outcome [15] | Potency [16] | Potency [18] | Potency [19]

CC1=CC(=O)CCC1
inactive: Potency [2] | Potency [3] | Potency [4] | Potency [5] | Potency [20] | outcome [17] | outcome [6] | Potency [7] | outcome [8] | outcome [9] | Potency [10] | outcome [12] | outcome [13] | Potency [14] | outcome [15] | Potency [16] | Potency [19]

NC(N)=NS(=O)(=O)c1ccc(N)cc1
inactive: Potency [2] | Potency [3] | Potency [4] | Potency [5] | Potency [20] | fluorescence, relative to Rose Bengal [17] -0.133% [at 18.6 µM] | fluorescence, % of fluorescein control [6] 0.0157% [at 18.6 µM] | fluorescence, % of triamterene [7] 0.195% [at 18.6 µM] | fluorescence, % of fluorescent control [8] 0.29% [at 18.6 µM] | fluorescence, % of fluorescein [9] 0.0406% [at 18.6 µM] | fluorescence, % of fluorescent control [10] -0.0354% [at 18.6 µM] | activity change [11] 0.0753% [at 18.6 µM] | fluorescence, % of fluorescent control [12] -0.0082% [at 18.6 µM] | fluorescence, % of Rose Bengal [13] 0.343% [at 18.6 µM] | fluorescence, % of fluorescent control [14] -0.0031% [at 18.6 µM] | fluorescence, % of fluorescein control [15] -0.0207% [at 18.6 µM] | fluorescence, % of fluorescent control [16] -0.0417% [at 18.6 µM] | Potency [18] | Potency [19]

CCN1CCN(c2cc3c(cc2F)c(=O)c(C(=O)O)cn3C2CC2)CC1
inactive: Potency [2] | Potency [3] | Potency [4] | Potency [5] | outcome [17] | outcome [6] | Potency [7] | outcome [8] | outcome [9] | Potency [10] | outcome [11] | outcome [12] | outcome [13] | Potency [14] | outcome [15] | Potency [16] | Potency [18] | Potency [19]
